Tests used:
Assay in all cases: PBM binding z-score (relative to random genomic background probes); higher = stronger binding; sequences stand for … in GC…GCGATTGACAGCGTAGAATGAAGG
[1] = test system: FXR:RXRa (NR concentration 270 nM, RXRa partner concentration 90 nM)
Outline: (§1)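 On custom Agilent 4×180K arrays, double-stranded probes with 34-nt variable regions carried direct-repeat seeds, single-nucleotide variants, half-site ablations or random human genomic background. Ligand-free nuclear receptor dimers were applied for 1 h, and binding was read with antibodies against each partner (one per run). Binding z-scores come from regression-normalized fluorescence, with the random background probes as reference.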

[2] = test system: LXRa:RXRa (NR concentration 270 nM, RXRa partner concentration 90 nM)
Outline: as §1

[3] = test system: LXRa homodimer (NR concentration 270 nM)
Outline: as §1

[4] = test system: LXRb:RXRa (NR concentration 270 nM, RXRa partner concentration 90 nM)
Outline: as §1

[5] = test system: LXRb homodimer (NR concentration 270 nM)
Outline: as §1

[6] = test system: PPARa:RXRa (NR concentration 270 nM, RXRa partner concentration 90 nM)
Outline: as §1

[7] = test system: PPARg:RXRa (NR concentration 180 nM, RXRa partner concentration 90 nM)
Outline: as §1

[8] = test system: PPARg:RXRa 270nM:90nM, anti-RXR (NR concentration 270 nM, RXRa partner concentration 90 nM)
Outline: as §1

[9] = test system: PPARg:RXRa 30nM:10nM, anti-RXR (NR concentration 30 nM, RXRa partner concentration 10 nM)
Outline: as §1

[10] = test system: PPARg:RXRa 90nM:30nM, anti-RXR (NR concentration 90 nM, RXRa partner concentration 30 nM)
Outline: as §1

[11] = test system: PPARg:RXRa DBDmut IVT, anti-RXR (DBD mutation: RXRa K156A/R161A, NR concentration 270 nM, RXRa partner concentration 90 nM)
Outline: as §1

[12] = test system: PPARg:RXRa IVT, anti-PPARg (NR concentration 270 nM, RXRa partner concentration 90 nM)
Outline: as §1

[13] = test system: PPARg DBDmut:RXRa IVT, anti-PPARg (DBD mutation: PPARg1 K132A/R137A, NR concentration 270 nM, RXRa partner concentration 90 nM)
Outline: as §1

[14] = test system: PPARg DBDmut IVT, anti-PPARg (DBD mutation: PPARg1 K132A/R137A, NR concentration 270 nM)
Outline: as §1

[15] = test system: PPARg homodimer (NR concentration 180 nM)
Outline: as §1

[16] = test system: PXR:RXRa (NR concentration 270 nM, RXRa partner concentration 90 nM)
Outline: as §1

[17] = test system: PXR homodimer (NR concentration 270 nM)
Outline: as §1

[18] = test system: RARa:RXR (NR concentration 270 nM, RXRa partner concentration 90 nM)
Outline: as §1

[19] = test system: RARa homodimer (NR concentration 270 nM)
Outline: as §1

[20] = test system: RARb:RXRa (NR concentration 270 nM, RXRa partner concentration 90 nM)
Outline: as §1

Row | Sequence | PBM binding z-score [1] | PBM binding z-score [2] | PBM binding z-score [3] | PBM binding z-score [4] | PBM binding z-score [5] | PBM binding z-score [6] | PBM binding z-score [7] | PBM binding z-score [8] | PBM binding z-score [9] | PBM binding z-score [10] | PBM binding z-score [11] | PBM binding z-score [12] | PBM binding z-score [13] | PBM binding z-score [14] | PBM binding z-score [15] | PBM binding z-score [16] | PBM binding z-score [17] | PBM binding z-score [18] | PBM binding z-score [19] | PBM binding z-score [20]
1 | ACTCAGAGGACAAAGGTCAGAGCTACGCCAGTGA | 4.51 | 4.87 | 1.72 | 3.52 | 0.532 | 5.3 | 7.56 | 7.42 | 5.13 | 7.46 | 1.49 | 3.79 | -0.0394 | -0.208 | 3.47 | 4.07 | 0.501 | 5.53 | 1.81 | 4.71
2 | ATTGAAAGGTCGAAGGTGAGTATACCCACCCGAA | 4.77 | 3.47 | 0.632 | 2.97 | 0.961 | 4.74 | 5.11 | 5.53 | 2.82 | 5.09 | 0.108 | 2.82 | 1.09 | 0.602 | 2.51 | 3.15 | 0.394 | 4.57 | 0.818 | 3.83
3 | CCAGACAGGGGAGAAGGTAACTCAGCCTCGATTA | -0.354 | -0.331 | -0.147 | -0.0664 | -0.72 | -0.0873 | 0.239 | 0.0493 | -0.552 | 0.0211 | 0.0282 | -0.359 | -0.398 | -1.2 | 0.413 | -0.427 | -0.0553 | -0.353 | 0.21 | -0.286
4 | CATACAGGGTCAGGTAGGCCAGAGTAGGGACGGC | 4 | 2.92 | -0.133 | 2.21 | 0.723 | 4.2 | 3.15 | 2.92 | 0.655 | 2.16 | 0.321 | 2.48 | 0.416 | 0.457 | 1.75 | 2.23 | 0.241 | 3.46 | 0.612 | 3.73
5 | ATCTCTAGGTAAGACTCAGTTCAGTGATGAACGC | 0.343 | 0.402 | 0.634 | 0.249 | 0.676 | 0.268 | 0.294 | 0.427 | 0.243 | 0.302 | 1.78 | 1.28 | 1.15 | 1.33 | 1.36 | 0.974 | 1.63 | 0.24 | 0.763 | 0.357
6 | TCTCGGAAGACACGAAAGGTCAGAGCTCGACATC | 2.36 | 3.38 | 1.85 | 3.1 | 0.242 | 3.61 | 0.772 | 2.46 | 3.29 | 2.35 | 2 | 1.27 | 0.544 | -0.207 | 3.09 | 3.58 | 0.388 | 4.27 | 1.14 | 3.73
7 | ACTAGCAGCCCAAGTTTGGGTCACTCAAACAAAG | -0.21 | -0.0985 | -0.387 | 0.667 | -0.605 | 0.976 | -0.169 | 0.0773 | -0.863 | -0.372 | -0.54 | 0.157 | -0.825 | -0.894 | 0.227 | 0.606 | -0.424 | 1.19 | -0.533 | 0.813
8 | AGTCGAAGTTCATCTAGGTAACGTAAGATATGCT | 2.95 | 2.8 | 1.21 | 1.62 | 0.0848 | 2.8 | 1.9 | 2.32 | 0.883 | 1.66 | 0.32 | 2.06 | 0.625 | 0.713 | 1.04 | 3.3 | 2.97 | 1.67 | 0.799 | 3.05
9 | CCTCGGAGGACACAAGGTCAGAGCTGTCCGCTTT | 1.95 | 2.18 | 0.422 | 1.25 | -0.693 | 2.17 | 0.424 | 1.15 | -0.626 | 0.468 | 0.831 | 0.883 | -1.16 | -1.74 | 1.72 | 2.35 | 0.133 | 2.25 | 0.096 | 3.46
10 | CAAACTATGTCAAAGGTCAAAGTCGAGCCAACCA | 6.52 | 6.3 | 5.11 | 5.79 | 2.93 | 7.19 | 11.9 | 10.2 | 10.4 | 11.8 | 5.12 | 6.61 | 1.88 | 0.733 | 3.54 | 5.93 | 1.52 | 7.09 | 2.38 | 5.1
11 | ATCGAAAGGTCGAGGTGAGTATTGAGAAAGGGAA | 4.14 | 3.39 | -0.0656 | 2.81 | 0.293 | 4.74 | 3.29 | 3.53 | 1.37 | 2.19 | 0.628 | 2.34 | 0.498 | 0.451 | 1.67 | 2.33 | 0.428 | 3.07 | 0.977 | 4.15
12 | GCATATAGGTAATAAAAGGTGAAAGTCCGATTGT | 1.12 | 4.97 | 0.418 | 1.97 | -0.165 | 2.47 | 1.65 | 2.12 | 0.664 | 1.72 | 3.99 | 3.33 | 0.83 | 0.676 | 1.38 | 0.771 | 0.163 | 2.04 | 0.974 | 1.12
13 | ATCTCTAGGTAACCAAGATCAGTGAATGCCGAAC | 0.221 | 0.126 | 0.199 | 0.274 | 0.276 | 0.613 | 0.694 | 0.588 | 0.161 | 0.426 | 2.88 | 2.67 | 0.887 | 1.13 | 0.619 | 0.0058 | 0.344 | 0.377 | 0.145 | 0.119
14 | CAAACTAGGTCACGGTCAAAGTCGGTTTGTGCCA | 5.44 | 4.31 | 1.73 | 3.13 | 0.506 | 5.57 | 9.6 | 7.81 | 5.91 | 7.67 | 8.53 | 9.26 | 4.37 | 3.83 | 2.22 | 2.72 | -0.218 | 3.68 | 0.991 | 4.81
